Seven compounds from PubChem BioAssay (NCI) can be followed below.

Test in all cases: NCI-60 one-dose screen, 48 h (100 = growth as untreated, 0 = no growth, -100 = all killed)
For assay [1], the system named is SN12C renal. The settings on record: 10 µM unless noted.
In assay [2] the test system is UO-31 renal. The settings on record: 10 µM unless noted.
Assay [3] deals with TK-10 renal. The settings on record: 10 µM unless noted.
Assay [4] has as its system ACHN renal. The following applies: 10 µM unless noted.
For assay [5], the system named is CAKI-1 renal. The following applies: 10 µM unless noted.
Assay [6] concerns A498 renal. The following applies: 10 µM unless noted.
For assay [7], the system named is CCRF-CEM leukemia. The following applies: 10 µM unless noted.
The subject of assay [8] is MOLT-4 leukemia. The settings on record: 10 µM unless noted.
In assay [9] the test system is SR leukemia. The settings on record: 10 µM unless noted.
Assay [10] concerns RPMI-8226 leukemia. The settings on record: 10 µM unless noted.
Assay [11] concerns OVCAR-8 ovarian. The following applies: 10 µM unless noted.
Assay [12] deals with OVCAR-5 ovarian. The settings on record: 10 µM unless noted.
Assay [13] relates to OVCAR-4 ovarian. The settings on record: 10 µM unless noted.
For assay [14], the system named is SK-OV-3 ovarian. The following applies: 10 µM unless noted.
Assay [15] relates to IGROV1 ovarian. The following applies: 10 µM unless noted.
The test system of assay [16] is OVCAR-3 ovarian. The settings on record: 10 µM unless noted.
In assay [17] the test system is HS 578T breast. The settings on record: 10 µM.
The test system of assay [18] is NCI/ADR-RES ovarian. The following applies: 10 µM unless noted.

This is part of a sample that, as a whole, favours compounds with a hit. Of some 83,000 tested, about 20% had one in any assay.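 96-well plates, one dose, 48 hours. Percent growth reported; active if below 10.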 A number with no mark means an inactive call. Activity calls are given as the source filed them.

For the compound `NS(=O)(=O)c1ccc(N2N=C(c3ccc(Br)cc3)CC2c2cn(-c3ccccc3)nc2-c2ccc(Cl)cc2)cc1` (stereo not drawn), the growth was 78.6% in assay [1]; 58.3% in assay [2]; 112% in assay [3]; 86.5% in assay [4]; 89% in assay [5]; 113% in [6]. Moreover, the growth in assay [7] was 70.8%; in assay [8], 74.8%; in assay [9], 72%; in assay [10] it was 74%; in assay [11] it was 90.6%; in [12] it was 102%. In addition, the growth in [13] was 93.7%; in assay [14], 94.7%; in assay [15], 93.8%; in [16], 95.1%; in assay [17] it was 100%; in [18], 86.6%.

Consider `Cc1cc(Cl)c2ccc(N(C)C)cc2n1`, for which the growth was 98% in assay [1]; 84.4% in [2]; 109% in assay [3]; 97.6% in assay [4]; 93% in assay [5]; 92.6% in assay [6]. Moreover, the growth in [7] was 95.9%; in [8], 84.7%; in [9], 87.3%; in assay [10] it was 97%; in assay [11] it was 102%; in [12], 105%. In addition, the growth was 105% in assay [13]; 97.4% in assay [14]; 106% in assay [15]; 104% in assay [16]; 96.9% in [17]; 104% in assay [18].

Take `NC(=O)c1noc(C(=O)c2ccccc2)c1N`: the growth in assay [1] was 99.7%; in [2], 90.2%; in [3], 92.5%; in [4], 99.6%; in assay [5] it was 98.6%; in assay [6] it was 72%. In addition, the growth is 98.8% in [7]; 95.1% in [8]; 90.8% in assay [9]; 99.4% in assay [10]; 97.3% in assay [11]; 100% in assay [12]. Besides, the growth in [13] is 89.4%; in assay [14], 107%; in [15], 90.4%; in assay [16], 96.9%; in assay [18] it was 112%.

On to `O=C1CC2(O)CSc3nc(=O)cc(n32)N1` (stereo not drawn), for which the growth in assay [1] was 96.9%; in assay [2] it was 82.7%; in assay [3] it was 106%; in assay [4], 101%; in [5] it was 92.5%; in [6], 104%. For the same compound, the growth was 101% in assay [7]; 107% in assay [8]; 102% in assay [9]; 99% in assay [10]; 107% in assay [11]; 105% in assay [12]. Besides, the growth in assay [13] was 121%; in assay [14], 102%; in assay [15], 109%; in [16], 115%; in assay [17], 121%; in [18] it was 112%.

`COc1cccc(Cn2c(-c3nonc3NC(C)=O)nc3ccccc32)c1`: the growth in assay [1] is 48.4%; in [2], 36%; in assay [3], 26.6%; in assay [4], 42.8%; in assay [5], 24%; in assay [6], -0.794% (active). Besides, the growth in assay [7] is 41%; in [8], 38.7%; in assay [9], 16.3%; in [10] it was 28.4%; in assay [11], 50.9%; in assay [12], 39.2%. Moreover, the growth in assay [13] was 79.9%; in assay [14], 16.9%; in assay [15], 56.8%; in assay [16], 69.5%; in assay [17], 23.6%; in [18] it was 30.3%.

`COc1cc(C2CC(c3cccc(Nc4ccnc5cc(Cl)ccc45)c3)=NN2c2ccccc2)cc(OC)c1OC` (stereo not drawn): the growth in assay [1] was 68.1%; in [2], 38%; in [3], 75.4%; in assay [4], 45%; in [5], 8.35% (active); in [6] it was 73.3%. Besides, the growth in [7] was 57.1%; in [8] it was 74.4%; in [9], 52.7%; in [10], 53.1%; in assay [11] it was 69.6%; in assay [12], 99.8%. Besides, the growth in assay [13] is 124%; in [14], 101%; in assay [15], 76.4%; in [16], 90.6%; in [17], 63.6%.

On to `CCCCCCCCCCCCCCCc1cc(O)ccc1[N+](=O)[O-]`, for which the growth in [1] was 75.5%; in [2] it was 58.6%; in assay [3], 112%; in [4] it was 91.9%; in assay [5], 72.9%; in [6] it was 98%. Also, the growth in [7] is 9.46% (active); in [8], 32.2%; in [9] it was 74.5%; in [10], 36.3%; in assay [11], 76.9%; in assay [12], 94%. Also, the growth is 87.2% in assay [13]; 92% in [14]; 73.9% in assay [15]; 87.7% in assay [16]; 77.1% in assay [18].
